The text below walks through data of PubChem BioAssay (Tox21).

“And” between values parts separate entries of the source, which are not always exact repeats. Equal values may be shown once. Inconclusive results are not listed. More than one record can exist for a structure, and the calls need not agree. The source made the active and inactive calls. Calls come from the whole dose curve; as a rule, active = well fitted curve in the direction sought with a large enough effect in the repeat runs; inconclusive = weak or mixed curves; inactive = no such curve, though single readings can be large; an effect the other way counts as inactive or inconclusive.

Experiment [1] in a line: qHTS RealTime-Glo MT Cell Viability Assay in HepG2 cells - 40 hour (AID 1224870). Note: nearly all actives have a fitted effect of over 50% in size. The essentials:
(§1)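 HepG2 cells mixed with RealTime-Glo MT reagents (NanoLuc plus cell-permeant prosubstrate) were seeded at 600 cells/well, incubated 5 h at 37 C/5% CO2, then pinned with compounds in DMSO; nonlytic luminescence tracked viability during 40 h treatment.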

The nature of experiment [2]: A CellTox Green Cytotoxicity Assay to monitor cytotoxicity in HEK293 cells - 40 hour (AID 1224871). Note: nearly all actives have a fitted effect of over 45% in size. The essentials:
(§2)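 Tox21 screen in HEK293: membrane-impermeant cyanine dye fluoresces on binding dead-cell DNA; compound pinned 5 h post-seeding, plates held at 37 C, signal read repeatedly through 40 h.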

The nature of experiment [3]: qHTS RealTime-Glo MT Cell Viability Assay in HEK293 cells - 16 hour (AID 1224872). Note: nearly all actives have a fitted effect of over 50% in size. Note: potency is the fitted concentration of half-maximal effect. The essentials: (§3)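 Quantitative high-throughput screen of the Tox21 10K library in HEK293: cells and RealTime-Glo reagents plated together, compound added at 5 h, luminescence monitored through 40 h at 37 C.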
Experiment [4] in a line: qHTS RealTime-Glo MT Cell Viability Assay in HepG2 cells - 8 hour (AID 1224873). Note: nearly all actives have a fitted effect of over 55% in size. The essentials: as §1
Experiment [5] can be described thus: qHTS RealTime-Glo MT Cell Viability Assay in HEK293 cells - 40 hour (AID 1224874). Note: nearly all actives have a fitted effect of over 50% in size. The settings on record: RealTime-Glo luminescence; max response: stronger effect = lower value. The essentials:
(§4)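 HEK293 + NanoLuc + prosubstrate, 600 cells/well; 5 h, 37 C/5% CO2; compound 23 nL in DMSO by pintool; 37 C; luminescence read at 0, 8, 16, 24, 32 and 40 h time points.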

The nature of experiment [6]: A CellTox Green Cytotoxicity Assay to monitor cytotoxicity in HEK293 cells - 24 hour (AID 1224875). Note: series mostly up to about 77 µM; nearly all actives have a fitted effect of over 45% in size. In a few lines:
as §2

The nature of experiment [7]: qHTS RealTime-Glo MT Cell Viability Assay in HepG2 cells - 32 hour (AID 1224877). Note: nearly all actives have a fitted effect of over 55% in size. In a few lines: (§5)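 Compound treatment began 5 h after plating HepG2 cells (600/well) with NanoLuc luciferase and prosubstrate. Plates stayed at 37 C for 40 h; luminescence was captured at six time points, 0 h through 40 h.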
The nature of experiment [8]: A CellTox Green Cytotoxicity Assay to monitor cytotoxicity in HepG2 cells - 24 hour (AID 1224878). Note: nearly all actives have a fitted effect of over 45% in size. The essentials:
(§6)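 Measurements at 0, 8, 16, 24, 32 and 40 h of treatment captured CellTox Green fluorescence in HepG2 cells that had been co-plated with reagent and preincubated 5 h at 37 C/5% CO2.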

Experiment [9] can be described thus: A CellTox Green Cytotoxicity Assay to monitor cytotoxicity in HepG2 cells - 40 hour (AID 1224879). Note: nearly all actives have a fitted effect of over 40% in size. The essentials: as §6
Experiment [10] is described as follows: qHTS RealTime-Glo MT Cell Viability Assay in HEK293 cells - 0 hour (AID 1224880). Note: top concentration of the series differs between compounds; nearly all actives have a fitted effect of over 45% in size. In a few lines:
as §4

Experiment [11] can be described thus: A CellTox Green Cytotoxicity Assay to monitor cytotoxicity in HEK293 cells - 32 hour (AID 1224881). Note: nearly all actives have a fitted effect of over 40% in size. In a few lines:
as §2

Experiment [12] can be described thus: A CellTox Green Cytotoxicity Assay to monitor cytotoxicity in HepG2 cells - 0 hour (AID 1224882). Note: nearly all actives have a fitted effect of over 35% in size. The essentials:
as §6

Experiment [13] is described as follows: A CellTox Green Cytotoxicity Assay to monitor cytotoxicity in HepG2 cells - 32 hour (AID 1224883). Note: nearly all actives have a fitted effect of over 50% in size. The essentials:
as §6

A short description of experiment [14]: A CellTox Green Cytotoxicity Assay to monitor cytotoxicity in HEK293 cells - 8 hour (AID 1224884). Note: nearly all actives have a fitted effect of over 35% in size. The essentials:
as §2

A short description of experiment [15]: qHTS RealTime-Glo MT Cell Viability Assay in HepG2 cells - 16 hour (AID 1224885). Note: nearly all actives have a fitted effect of over 50% in size. The essentials:
as §5

Experiment [16] can be described thus: qHTS RealTime-Glo MT Cell Viability Assay in HEK293 cells - 24 hour (AID 1224886). Note: nearly all actives have a fitted effect of over 50% in size. Note: potency is the fitted concentration of half-maximal effect. In a few lines:
as §3

Experiment [17] in a line: qHTS RealTime-Glo MT Cell Viability Assay in HEK293 cells - 8 hour (AID 1224887). In a few lines: as §4
A short description of experiment [18]: A CellTox Green Cytotoxicity Assay to monitor cytotoxicity in HEK293 cells - 16 hour (AID 1224888). Note: nearly all actives have a fitted effect of over 35% in size. The essentials:
as §2

A short description of experiment [19]: qHTS RealTime-Glo MT Cell Viability Assay in HepG2 cells - 0 hour (AID 1224889). Note: nearly all actives have a fitted effect of over 50% in size. Note: potency is the fitted concentration of half-maximal effect. In a few lines: as §5
The nature of experiment [20]: A CellTox Green Cytotoxicity Assay to monitor cytotoxicity in HepG2 cells - 16 hour (AID 1224876). Note: nearly all actives have a fitted effect of over 45% in size. The essentials: as §6
% is set by controls: 0 for no effect and ±100 for the full control effect.

Regarding `c1ccc(P(c2ccccc2)c2ccccc2)cc1`, the Potency entry in experiment [1], in [2], in [3], in experiment [4], in [6] and in experiment [7] was “inactive” throughout. Besides, the Potency entry in experiment [8], in experiment [9], in [10], in experiment [11], in [12] and in [13] was “inactive” throughout. The Potency result in experiment [14], in [15], in experiment [16], in experiment [17], in experiment [18] and in experiment [19] was “inactive” in each case. Moreover, in experiment [5], the max response is -31.4% (inactive).

Take `O=[N+]([O-])c1ccc(O)c([N+](=O)[O-])c1`: the Potency entry in experiment [1], in experiment [2], in [3], in experiment [4], in [7] and in experiment [8] was “inactive” each time. Moreover, the Potency entry in experiment [9], in experiment [10], in experiment [12], in experiment [13], in experiment [14] and in experiment [15] was “inactive” each time. Also, the Potency result in [16], in experiment [17], in experiment [18] and in experiment [19] was “inactive” in each case. In experiment [5], the max response is -16% (inactive).

In the case of `c1ccc(-c2cccc(-c3ccccc3)c2)cc1`, the Potency entry in [1], in experiment [2], in [3], in experiment [4], in experiment [6] and in experiment [20] was “inactive” each time. Further, the Potency result in experiment [7], in experiment [8], in experiment [9], in experiment [10], in experiment [11] and in experiment [13] was “inactive” throughout. In addition, the Potency entry in experiment [14], in experiment [15], in experiment [16], in [17], in [18] and in [19] was “inactive” throughout. For the same compound, the max response in [5] was -23.8% (inactive).

Regarding `CCOc1cc(C=O)ccc1O`, the Potency result in [1], in experiment [2], in [3], in [4], in [6] and in experiment [20] was “inactive” in each case. In addition, the Potency result in experiment [7], in [8], in experiment [9], in experiment [10], in [11] and in [12] was “inactive” in each case. The Potency result in experiment [13], in experiment [14], in experiment [15], in experiment [16], in experiment [17] and in [18] was “inactive” each time. Moreover, the Potency entry in experiment [19] was “inactive”. Further, the max response in experiment [5] is 4.96% (inactive) and 4.75% (inactive).

Turning to `Nc1ccc(-c2ccccc2)cc1`, the Potency result in experiment [1], in [2], in [4], in [6], in [7] and in experiment [8] was “inactive” throughout. Further, the Potency entry in experiment [9], in experiment [10], in [11], in experiment [12], in experiment [13] and in experiment [14] was “inactive” throughout. For the same compound, the Potency entry in experiment [15], in experiment [17], in experiment [18] and in experiment [19] was “inactive” each time. Besides, the Potency was 10 µM (active) and inactive in experiment [3]; 7.11 µM (active) and inactive in experiment [16].

As for `CN(C)C(=O)Nc1ccc(Cl)cc1`, the Potency result in [1], in [2], in experiment [3], in [4], in [6] and in experiment [20] was “inactive” throughout. Also, the Potency entry in experiment [7], in [8], in experiment [9], in experiment [10], in experiment [11] and in experiment [12] was “inactive” in each case. Besides, the Potency entry in experiment [13], in experiment [14], in [15], in experiment [16], in experiment [18] and in experiment [19] was “inactive” each time.

For the compound `C[C@]12CCC(=O)C(O)=C1CC[C@@H]1[C@@H]2CC[C@]2(C)C(=O)CC[C@@H]12`, the Potency entry in experiment [1], in experiment [2], in [3], in [4], in experiment [6] and in [20] was “inactive” in each case. For the same compound, the Potency result in [7], in experiment [8], in [9], in [10], in experiment [11] and in [12] was “inactive” throughout. Further, the Potency entry in experiment [13], in experiment [14], in [15], in [16] and in experiment [18] was “inactive” throughout. Also, in experiment [5], the max response is -15.6% (inactive). Besides, the Potency in [19] was 21.9 µM (active) and inactive.

On to `Nc1ccc(Cl)c(Cl)c1`, for which the Potency result in [1], in [2], in experiment [3], in experiment [4], in experiment [6] and in [20] was “inactive” each time. Also, the Potency result in experiment [7], in experiment [8], in [9], in experiment [10], in [11] and in experiment [12] was “inactive” throughout. For the same compound, the Potency result in [13], in experiment [14], in experiment [15], in experiment [16], in experiment [18] and in experiment [19] was “inactive” throughout.

Take `CCCCC(CC)COC(=O)c1ccc(C(=O)OCC(CC)CCCC)c(C(=O)OCC(CC)CCCC)c1` (stereo not given): the Potency entry in experiment [1], in experiment [2], in [3], in experiment [4], in experiment [6] and in experiment [7] was “inactive” each time. In addition, the Potency result in [8], in experiment [9], in [10], in [11], in experiment [12] and in experiment [13] was “inactive” throughout. The Potency result in experiment [14], in experiment [15], in [16], in experiment [18] and in experiment [19] was “inactive” each time.

As to `CCCCC(CC)COC(=O)Cl` (stereo not given), the Potency entry in experiment [1], in experiment [2], in experiment [3], in [4], in experiment [6] and in [7] was “inactive” in each case. Moreover, the Potency result in [8], in [9], in experiment [10], in experiment [11], in experiment [12] and in experiment [13] was “inactive” in each case. Also, the Potency entry in experiment [14], in experiment [15], in experiment [16], in experiment [17], in experiment [18] and in experiment [19] was “inactive” in each case. Also, in experiment [5], the max response was 2.04% (inactive).

For the compound `O=[N+]([O-])c1cccc2ccccc12`, the Potency result in experiment [1], in experiment [2], in [3], in [4], in experiment [6] and in [20] was “inactive” each time. Moreover, the Potency result in [7], in experiment [8], in [9], in experiment [10], in [11] and in [13] was “inactive” throughout. The Potency result in experiment [14], in experiment [15], in experiment [16], in experiment [18] and in experiment [19] was “inactive” in each case. For the same compound, the max response in experiment [5] was 3.63% (inactive) and 7.21% (inactive).

Consider `CCCCCCCCC(=O)NCc1ccc(O)c(OC)c1`, for which the Potency result in [1], in experiment [2], in experiment [3], in experiment [4], in experiment [6] and in experiment [20] was “inactive” in each case. In addition, the Potency result in experiment [7], in [8], in [9], in [10], in experiment [11] and in experiment [12] was “inactive” throughout. Further, the Potency entry in experiment [13], in experiment [14], in experiment [15], in [16], in experiment [18] and in experiment [19] was “inactive” in each case. Besides, the max response in experiment [5] is 8.1% (inactive) and -1.04% (inactive).

Turning to `Cc1cccc(N)c1N`, the Potency entry in experiment [1], in experiment [2], in experiment [3], in [4], in experiment [6] and in [20] was “inactive” throughout. Also, the Potency entry in experiment [7], in experiment [8], in experiment [9], in [10], in experiment [11] and in experiment [12] was “inactive” throughout. Besides, the Potency entry in experiment [13], in experiment [14], in experiment [15], in experiment [16], in experiment [17] and in experiment [18] was “inactive” in each case. Further, in experiment [19], the Potency entry is “inactive”.

Consider `COc1ccc(C=O)cc1`, for which the Potency entry in experiment [1], in [2], in experiment [3], in experiment [4], in experiment [6] and in experiment [20] was “inactive” each time. The Potency entry in experiment [7], in [8], in [9], in experiment [10], in [11] and in [12] was “inactive” throughout. Moreover, the Potency result in [13], in [14], in experiment [15], in experiment [16], in experiment [17] and in experiment [18] was “inactive” throughout. Further, in [19], the Potency entry was “inactive”. Besides, the max response in experiment [5] was 7.64% (inactive) and 1.9% (inactive).
